Results filed as inconclusive are left out. Unmarked numbers belong to inactive results. The source made the active and inactive calls. Calls come from the whole dose curve; as a rule, active = well fitted inhibition curve with a large enough effect; inconclusive = small, poorly fitted or top-dose-only effect; inactive = flat fitted curve, though single readings scatter.
% is set by controls: 0 for no effect and ±100 for the full control effect; potency is the fitted concentration of half-maximal effect.

Dual specificity protein kinase CLK4 (Homo sapiens), sequence (Q9HAZ1 whole entry, looked up): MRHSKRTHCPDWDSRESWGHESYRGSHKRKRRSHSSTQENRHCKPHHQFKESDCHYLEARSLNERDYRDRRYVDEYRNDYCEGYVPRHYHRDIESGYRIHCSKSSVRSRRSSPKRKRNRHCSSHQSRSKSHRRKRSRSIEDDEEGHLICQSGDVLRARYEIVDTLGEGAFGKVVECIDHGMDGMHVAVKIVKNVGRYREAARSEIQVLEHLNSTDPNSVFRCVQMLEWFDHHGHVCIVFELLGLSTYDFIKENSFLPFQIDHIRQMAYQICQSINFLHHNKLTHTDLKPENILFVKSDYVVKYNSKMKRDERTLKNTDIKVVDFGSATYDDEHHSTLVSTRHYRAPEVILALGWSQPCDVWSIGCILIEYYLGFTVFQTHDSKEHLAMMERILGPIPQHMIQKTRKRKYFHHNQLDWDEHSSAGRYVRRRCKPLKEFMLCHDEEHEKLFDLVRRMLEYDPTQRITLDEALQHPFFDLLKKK

This experiment concerns the target Dual specificity protein kinase CLK4 (Homo sapiens) (UniProt Q9HAZ1). Description: qHTS Assay for Inhibitors of CDC-like Kinase 4 (ADP-FP Assay) (AID 1795). Note: nearly all actives have a fitted effect of over 60% in size. The settings on record: Transcreener ADP fluorescence polarization; series mostly up to 50 µM; activity change, negative = inhibition: at the top concentration. Summed up:
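Recombinant human Clk4 (6.25 nM) phosphorylated RS repeat peptide (100 uM) with 1 uM ATP in Tris pH 7.5/MgCl2/EGTA/DTT/Triton buffer for one hour. ADP was quantified by Transcreener competitive fluorescence polarization against an ADP calibration curve.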
Background: In qHTS, concentration-response curves come from the screen itself.
`Cc1cccc(CNc2ncncc2-c2ccccc2CN(C)C)c1`: the “activity change, negative = inhibition” value was -0.558%.
The same measure, in the same setting: the result for `COc1ccc(Oc2ncc3nc(-c4cc(F)cc(F)c4)c(=O)n(C4CC4)c3n2)cc1` reads 0.16%; that for `O=c1c(-c2ccccc2)nc2cnc(Oc3ccccc3)nc2n1C[C@H]1CCCO1`, 6.81%; that for `COc1ccccc1-c1nccc(N2CCN(C)CC2)n1`, 2.23%.
In the case of `Cc1nc2cnc(N3CCN(C)CC3)nc2n(CCc2ccccc2)c1=O`, the “activity change, negative = inhibition” value was 5.51%.
The same measure, in the same setting: the result for `COc1cccc(-c2cncnc2NCCN2CCOCC2)c1` reads 5.66%; that for `O=c1c(CCc2ccccc2)nc2cnc(Oc3ccccc3)nc2n1C1CC1`, 12%.
As to `CCNc1ncc2ncc(=O)n(Cc3ccc(F)cc3)c2n1`, the Potency is 11200 nM (active).
Still for that read-out and setting: the result for `c1ccc(CNc2nc(-c3cccnc3)nc3ccccc23)cc1` reads 5010 nM (active).
The same measure, in the same setting: the result for `COc1cccc(Cn2c(=O)cnc3cnc(Nc4cccc(OC)c4)nc32)c1` reads 2000 nM (active); that for `COc1cccc(-c2ccc3ncnc(NCc4cnc(C)cn4)c3c2)c1`, 1410 nM (active).
As for `Cn1c(=O)c(-c2ccccc2)nc2cnc(N3CCOCC3)nc21`, the “activity change, negative = inhibition” value is 4.06%.
Same read-out and setting: the same measure for `CN1CCN(c2ncc3nc(-c4cn(C)c5ccccc45)c(=O)n(C[C@H]4CCCO4)c3n2)CC1`: 7.2%.
For the compound `COc1cccc(-c2nc(NC3CC3)c3ccccc3n2)c1`, the Potency is 2820 nM (active).
The same measure, in the same setting: the result for `COc1ccc2[nH]cc(CCNc3ncnc4ccc(-c5ccoc5)cc34)c2c1` reads 562 nM (active).
Consider `O=c1c(-c2cccc(F)c2)nc2cncnc2n1Cc1ccc(F)cc1`, for which the “activity change, negative = inhibition” value is 7.97%.
For the compound `COc1ccccc1CNc1ncnc2ccc(-c3cccc(NS(C)(=O)=O)c3)cc12`, the Potency is 7080 nM (active).

For the origin of these results see PubChem BioAssay (NCATS).
